NIH3T3 tox – cytotoxic compounds in NIH 3T3 cells | NIH 3T3 viability, CellTiter-Glo ATP luminescence, 48-72 h | Potency, µM (series often up to 96.7 µM), inactives show at the highest dose activity change, negative = cytotoxicity, hits mostly inhibitors | 94,000 tested, 4.3% active | AID 1345082; also: nearly all actives have a fitted effect of over 55% in size
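First NIH 3T3 cells are plated at 400 cells/well; next compound is pinned in; then plates incubate 48 or 72 hr at 37 °C; finally CellTiter-Glo is added and luminescence read after 10 min.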
FLuc inh – blocks purified firefly luciferase enzyme activity; purified P. pyralis luciferase, luminescence, biochemical; P08659; 76,000 tested, 2.5% active; AID 1347043; Potency, µM (top dose mostly 115 µM), actives largely listed as inhibitors; also: nearly all actives have a fitted effect of over 65% in size
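Purified P. pyralis luciferase (10nM final) in 50mM Tris acetate pH 7.5, 10mM Mg acetate, 0.01% Tween-20, 0.05% BSA with 10uM D-luciferin and 10uM ATP. Compounds titrated qHTS. Luminescence imaged on CCD.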
hNpr1 antagonist – antagonists of human natriuretic peptide receptor Npr1 | P16066 | HEK293 hNpr1 GloSensor cGMP, ANP-stimulated luminescence | Potency, µM (top dose mostly 46.3 µM), for inactives: at the top dose activity change, negative = inhibition, actives largely listed as inhibitors | 76,000 tested, 1.6% active | AID 1347048; calls by dose curve; also: nearly all actives have a fitted effect of over 60% in size
Target sequence (P16066 whole entry, looked up): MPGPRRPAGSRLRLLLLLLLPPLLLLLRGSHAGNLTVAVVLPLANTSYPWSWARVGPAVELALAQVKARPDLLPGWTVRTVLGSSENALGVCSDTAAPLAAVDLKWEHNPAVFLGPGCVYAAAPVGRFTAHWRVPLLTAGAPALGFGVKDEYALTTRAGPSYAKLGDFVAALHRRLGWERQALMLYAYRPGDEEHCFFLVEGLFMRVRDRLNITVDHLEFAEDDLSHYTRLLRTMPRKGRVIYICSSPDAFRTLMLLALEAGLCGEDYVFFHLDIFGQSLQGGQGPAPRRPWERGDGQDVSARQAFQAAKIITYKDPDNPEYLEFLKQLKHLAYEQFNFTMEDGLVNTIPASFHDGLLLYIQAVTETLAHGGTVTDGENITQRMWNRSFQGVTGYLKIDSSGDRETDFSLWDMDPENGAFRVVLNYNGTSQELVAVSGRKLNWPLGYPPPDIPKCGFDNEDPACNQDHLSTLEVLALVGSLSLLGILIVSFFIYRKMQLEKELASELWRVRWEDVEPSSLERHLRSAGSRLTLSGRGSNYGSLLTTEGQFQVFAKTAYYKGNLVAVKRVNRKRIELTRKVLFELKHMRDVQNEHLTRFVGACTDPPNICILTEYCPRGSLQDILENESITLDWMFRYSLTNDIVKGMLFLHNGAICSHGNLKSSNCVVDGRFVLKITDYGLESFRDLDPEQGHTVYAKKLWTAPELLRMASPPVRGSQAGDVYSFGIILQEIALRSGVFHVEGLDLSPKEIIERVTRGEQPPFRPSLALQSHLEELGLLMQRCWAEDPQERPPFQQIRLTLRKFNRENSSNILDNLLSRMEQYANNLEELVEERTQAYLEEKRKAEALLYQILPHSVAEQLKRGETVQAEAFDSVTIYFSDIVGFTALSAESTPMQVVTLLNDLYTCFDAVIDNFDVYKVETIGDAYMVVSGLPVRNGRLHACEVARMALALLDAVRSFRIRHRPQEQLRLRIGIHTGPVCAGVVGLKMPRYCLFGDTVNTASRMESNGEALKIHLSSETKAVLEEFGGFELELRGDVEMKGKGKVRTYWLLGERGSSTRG
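Compound pre-incubated 30 min at room temperature on GloSensor-loaded HEK293 cells stably carrying hNpr1 and the pGS-40F cGMP biosensor. Stimulation uses hNppA at 0.1 nM final; luminescence is taken at baseline and 20 min post-agonist.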
HEK293 tox – HEK 293 cell cytotoxicity; HEK 293 viability, ATP luminescence (CellTiter-Glo), 48-72 h; Potency, µM (top dose mostly 115 µM), without a hit: at the top dose activity change, negative = cytotoxicity, hits mostly inhibitors; 94,000 tested, 6.6% active; AID 1345083; also: nearly all actives have a fitted effect of over 60% in size
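Luminescence from cellular ATP, measured with CellTiter-Glo, indicates HEK 293 viability. Cells plated at 250 cells/well are treated with compound for 48 or 72 hr at 37 degree Celsius before reagent addition.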
GPT2 inhibitor – inhibitors of human GPT2 alanine aminotransferase. Q8TD30. Recombinant GPT2, coupled pyruvate oxidase/HRP Amplex Red fluorescence. Potency, µM (titrated, usually from 57.7 µM), for inactives: at the highest dose activity change, negative = inhibition, usual class: inhibitors. 100,000 tested, 0.25% active. AID 1671188; also: nearly all actives have a fitted effect of over 60% in size
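Fluorescence read-out: pyruvate from GPT2 turnover coupled to pyruvate oxidase, HRP and Amplex Red (0.2mM ThPP, 0.2U/mL PO and HRP, 50uM Amplex final). Substrates 250uM a-KG, 2mM L-alanine; enzyme 10ng/uL; 30 min RT.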
* marks the source's active call; other numbers are inactive results; i = inactive; ? = inconclusive; . = no result shown; [ ] = remark or other dose. Most compounds without a hit are left out; they make up all but 10% or so of the library. Unless noted, calls follow the shape of the dose curve; as a rule, active = well fitted curve in the direction sought with a large enough effect; inconclusive = small, poorly fitted or top-dose-only effect, or another doubt; inactive = no such curve, though single readings can be large; an effect the other way counts as inactive or inconclusive. % is scaled to controls: 0 for no effect and ±100 for the full control effect; potency is read from the fitted curve at half-maximal effect.

SMILES	NIH3T3 tox	FLuc inh	hNpr1 antagonist	HEK293 tox	GPT2 inhibitor
CCNc1cc(N2CCC(CCC(=O)NCC3CC3)CC2)ncn1	-4.5%	i	-4.3%	?	i
O=C(C1CC1)N1CCC(C(=O)N2CCC(N3Cc4ccccc4C3=O)CC2)CC1	-15.4%	.	.	-10.3%	-2.1%
COc1ccc(-c2cc(N3CCCC(NC(=O)c4ccoc4)C3)n[nH]2)cc1 (centres undefined)	-17.8%	22.4µM*	-7.7%	?	-20.4%
COc1ccc(CN2CC[C@@](O)(C3CC3)[C@H](C)C2)cc1CN1CCCC1	?	i	-2.6%	?	-1.2%
O=C(NCCc1ccc(F)cc1)C1CCN(c2nccc(Nc3ccccc3F)n2)CC1	?	.	.	28.2µM*	i
CN(C)c1cc(=O)c2ccnc(-c3ccc(N4CCOCC4)cc3)c2o1	?	44.7µM*	-1.5%[70.6 µM]	i	2.1%[88.5 µM]
Cc1cc(C)cc(C(=O)N2CCN(c3cc(-c4ccccc4)[nH]n3)CC2)c1	?	i	-12.5%	?	i
O=C(NCc1ccccc1)c1ccccc1OC1CN(Cc2ccncc2)C1	?	i	-5.9%	39.8µM*	i
O=C(c1nc(-c2ccsc2)c2cnccn12)N1CCOCC1	-23.0%[138 µM]	i	19.2%[70.6 µM]	?	i
CCOCCN1C(=O)COC[C@@H]1[C@H](O)c1ccc(NC(=O)c2ccc(OC)cc2)cc1	-32.7%[174 µM]	?	-1.7%[70.6 µM]	-20.2%[172 µM]	-8.8%[88.5 µM]
Cc1nn(C)c(C)c1CCNC(=O)C1(CCO)CC12CCOCC2 (centres undefined)	-13.5%	i	1.9%	-0.9%	1.2%
Cn1nc(C(=O)N2CCc3nn(CC#N)c(=O)n3CC2)c2ccccc21	-4.0%	?	1.5%	i	-8.7%
Fc1ccccc1Nc1ccnc(N2CC3CCC(C2)N3CC(F)(F)F)n1	?	.	.	?	-17.9%
CCC(CNc1nc(CCN)nc2ccccc12)N1CCN(C)CC1 (centres undefined)	-19.1%	i	7.1%	-6.6%	-14.0%
Cc1nn2c(c1-c1ccccc1OCc1ccccc1)N(C(=O)c1cccnc1)CCC2	?	i	2.7%[70.6 µM]	-7.4%[172 µM]	i
CC1(COc2ccccc2)COc2ccc(C(=O)NCc3cccs3)cc2N1 (centres undefined)	?	i	-11.2%[70.6 µM]	112µM*	1.2%[88.5 µM]
CCCn1nccc1C(=O)N1CCCC(c2[nH]ncc2Cc2ccccc2)C1 (centres undefined)	?	i	-25.1%	50.1µM*	?
COc1ccc(CC(=O)NC2CCCN(c3ccnc4ccnn34)C2)cc1 (centres undefined)	-12.2%	.	.	4.7%	i
CN(C)c1cccc(NC(=O)Cc2c[nH]c3ncc(-c4cnn(C)c4)cc23)c1	31.6µM*	i	-22.8%[70.6 µM]	70.8µM*	i
C[C@H](C(=O)N1CCCC1)[C@@H]1CC[C@@]2(C)Cc3sc(-c4ccsc4)nc3[C@@H](C)[C@@H]2[C@H]1O	-25.8%	11.2µM*	-19.3%	?	-4.2%
Cc1ccc(Nc2ccnc(N3CCC(NC(=O)Cc4cccc(Cl)c4)CC3)n2)cc1	17.8µM*	.	.	25.1µM*	i
COC1CCN(c2ccc3nnc(-c4ccccn4)n3n2)CC1	50.1µM*	i	5.5%[70.6 µM]	-10.0%[172 µM]	i
O=C(c1c[nH]c2ccccc12)N1CCN(c2cc(-c3cccs3)[nH]n2)CC1	?	i	-22.3%	44.7µM*	-4.0%
COc1cc(-c2nc(-c3c(C)noc3C)cc3c2cc(C)n3CCN(C)C)ccn1	?	i	2.8%[70.6 µM]	70.8µM*	-2.2%[88.5 µM]
NC(=O)Cn1ccc2cc(OCC3CCN(c4cc(NC5CC5)ncn4)CC3)cnc21	?	?	17.8µM*	25.1µM*	0.6%[88.5 µM]
SMILES	NIH3T3 tox	FLuc inh	hNpr1 antagonist	HEK293 tox	GPT2 inhibitor
O=C(c1ccoc1)N1CCC2(CC1)N=C(c1cccc(Br)c1)NO2	-17.5%	i	-1.0%	-8.2%	i
O=C(NC1CCCN(c2ccc3nnc(-c4ccccc4)n3n2)C1)c1ccccc1 (centres undefined)	28.2µM*	.	.	35.5µM*	.
CCCS(=O)(=O)N1CCCC(Cn2c(C3CC3)nc3cccnc32)C1 (centres undefined)	?	i	-1.9%	?	i
COc1cccc(-c2ccc(CN3CCCC(NC(=O)C(C)(C)C)C3)cc2)c1 (centres undefined)	?	.	.	50.1µM*	-31.8%
COc1cccc(NC[C@@H](O)Cn2c3ccc(Br)cc3c3cc(Br)ccc32)c1	.	.	.	.	i
O=C(NCC(=O)N1CCC(Cc2ccccc2)CC1)c1ccc(-c2cnc3ccccc3c2)cc1	?	.	.	10µM*	-5.2%
CC1Oc2ccc(NC(=O)c3ccc(F)cc3)cc2CN(Cc2ccccc2F)C1=O (centres undefined)	?	i	-6.3%	44.7µM*	i
COC(=O)[C@@H]1Cc2c([nH]c3ccccc23)[C@H]2C[C@@H](NCCNC(C)=O)C[C@@H](c3ccccc3F)N21	79.4µM*	?	-5.1%	?	-0.3%
O=C(Nc1cccc(-c2nnc3n2CCCC3)c1)c1cc(-c2ccccc2)n[nH]1	-3.5%	2.24µM*	?	28.2µM*	i
CCN1Cc2cc(OC)ccc2N(CC(O)COc2ccc(OC)cc2)CCC1=O (centres undefined)	?	.	.	-31.4%	.
COc1ccc2nc3n(c2c1)[C@@H](CNCC(C)(C)C)COC3	31.6µM*	i	2.8%[70.6 µM]	?	i
O=c1cc(N2CCOCC2)oc2c(Nc3ccccn3)nccc12	?	i	4.6%[70.6 µM]	-20.6%[172 µM]	-1.2%[88.5 µM]
COc1ccc(CC(=O)N2CCC3(CC2)CC(=O)N(c2ccccc2)c2ccccc2O3)cc1	-20.5%	i	31.0%	?	2.0%
O=C(NC1CCN(c2cc(-c3ccc(F)cc3)[nH]n2)C1)c1cccc(Cl)c1 (centres undefined)	?	i	-16.4%	?	?
O=C1N(CCc2ccccc2)CCOC12CCN([S+](=O)([O-])c1cccnc1)CC2	25.1µM*	i	5.7%[70.6 µM]	-23.4%[172 µM]	-8.6%[88.5 µM]

Screening results (PubChem BioAssay)
